Screening data as filed in PubChem.
LYPLA1 counter: LYPLA1 (human) inhibition in PME1 counter-screen; hit rate 0.16% among 320,000; inhibition, % at 5.9 µM; recombinant LYPLA1, FP-Rh probe fluorescence polarization; O75608; AID 2174;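 active = inhibition above the mean of all tested compounds plus 3 SD, set per campaign, cut at about 14% in these data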;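 note: inhibitors block serine hydrolase probe labeling of LYPLA1 so polarization falls; 0% = enzyme with DMSO and 100% = wells lacking LYPLA1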
Target sequence (O75608 whole entry, looked up): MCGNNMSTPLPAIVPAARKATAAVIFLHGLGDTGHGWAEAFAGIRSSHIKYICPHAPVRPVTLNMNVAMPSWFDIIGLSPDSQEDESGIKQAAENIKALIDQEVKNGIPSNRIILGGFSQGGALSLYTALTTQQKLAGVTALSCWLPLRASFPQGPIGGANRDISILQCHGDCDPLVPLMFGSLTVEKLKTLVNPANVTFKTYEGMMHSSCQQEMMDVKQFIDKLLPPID
PME-1 inh: blocks human protein phosphatase methylesterase 1. recombinant PME-1, FP-Rh probe fluorescence polarization. inhibition, % at 5.9 µM. AID 2130. hit rate 0.53% among 320,000. Q9Y570;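 active = inhibition above the campaign mean of all compounds plus 3 SD, cut at about 26% in these data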;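 note: competitive labeling of PME-1 active site by serine hydrolase directed probe; 0% = PME-1 with DMSO and 100% = wells lacking PME-1 enzyme; inhibitors block probe labeling so polarization falls and inhibition rises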
Fam108B inh: Fam108B inhibition, counter-screen for RBBP9 inhibitors | inhibition, % at 9.51 µM | hit rate 0.33% among 300,000 | recombinant Fam108B, FP-Rh probe fluorescence polarization;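 active = inhibition above the screen mean inhibition plus 3 SD, computed separately per campaign, cut at about 18% in these data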;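 note: inhibitors lower polarization as less probe binds the enzyme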
PREPL inhibitor: human PREPL enzyme inhibition; Q4J6C6; hit rate 0.68% among 320,000; AID 2751; inhibition, % at 5.96 µM; recombinant PREPL, fluorescence polarization activity-based probe;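 note: 0% = enzyme with DMSO and 100% = wells lacking enzyme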
LYPLA2 inh: blocks human lysophospholipase 2, a PME1 counter-screen; O95372; recombinant LYPLA2, FP-Rh probe fluorescence polarization; inhibition, % at 5.9 µM; hit rate 0.38% among 320,000; AID 2177;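 active = inhibition above the screen-wide mean plus 3 SD, limit set per campaign, cut at about 26% in these data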;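 note: 0% = LYPLA2 with DMSO and 100% = wells lacking LYPLA2 enzyme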
Target sequence (O95372 whole entry, looked up): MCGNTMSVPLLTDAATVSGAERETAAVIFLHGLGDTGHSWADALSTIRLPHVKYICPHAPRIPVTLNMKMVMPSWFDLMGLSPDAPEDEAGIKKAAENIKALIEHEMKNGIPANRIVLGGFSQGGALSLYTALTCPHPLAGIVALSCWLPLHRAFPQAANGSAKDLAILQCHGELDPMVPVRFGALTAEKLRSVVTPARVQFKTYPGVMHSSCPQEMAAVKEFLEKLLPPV
PREPL confirm: human PREPL inhibition, confirmation. shares compounds with PREPL inhibitor. recombinant PREPL, fluorescence polarization activity probe. inhibition, % at 5.96 µM. hit rate 67% among 2,000. AID 2803;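 note: 0% = protein with DMSO and 100% = wells lacking protein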
* = called active by the depositor; · = no result shown. Most compounds without a hit are left out; they make up all but 1.3% or so of the library. Cut-off read from the data, not from the text of the source, unless noted: active = inhibition above about 43%; inactive = the rest.

SMILES | LYPLA1 counter | PME-1 inh | Fam108B inh | PREPL inhibitor | LYPLA2 inh | PREPL confirm
O=C(O)c1ccccc1NS(=O)(=O)c1ccc(NN=Cc2cccc(Cl)c2)c([N+](=O)[O-])c1 | · | · | · | 53* | · | 45*
O=c1c2ccccc2c(C=NCCCN2CCOCC2)c(O)n1Cc1ccc2c(c1)OCO2 | -2 | -2 | -1 | 44* | 4 | 27
COC(=O)c1sc2nc(C)cc(C)c2c1N | -3 | -1 | 0 | -1 | -2 | ·
CN1CCN(c2ccc(NC(=O)COc3cccc4ccccc34)cc2)CC1 | -1 | 5 | 3 | 55* | 3 | 57*
CNC(=S)N1N=C(c2ccc(C)cc2)CC1c1ccc(OC)cc1 (stereo not drawn) | -4 | 9 | 0 | 17 | -8 | ·
CCCN(C(=O)CSCC(=O)Nc1ccc(OC)cc1)c1c(N)n(Cc2ccccc2)c(=O)[nH]c1=O | 6 | 1 | -2 | -6 | -4 | ·
O=C(O)c1cccc(Oc2ccc([N+](=O)[O-])cc2)c1 | -3 | -5 | -2 | -9 | 1 | ·
O=C1[C@@H]2Cc3c([nH]c4ccccc34)CN2C(=O)CN1CCO | 2 | 1 | -1 | 3 | 6 | ·
C[n+]1ccccc1/C=C/c1cc(Br)ccc1O | 1 | 9 | -1 | 44* | -2 | 30
CCOc1ccc(NC(=S)NC(=O)c2cccnc2)c([N+](=O)[O-])c1 | 2 | -8 | 2 | 6 | 8 | ·
CC1CC(C)CN(C(=O)c2ccc3c(c2NCCO)C(=O)c2ccccc2C3=O)C1 (stereo not drawn) | 0 | 7 | 6 | 56* | 5 | 58*
CC(C)C(=O)NC(c1ccccc1Cl)c1c(O)ccc2ccccc12 (stereo not drawn) | -1 | 12 | 5 | 13 | -3 | ·
Cc1ccc2c(c1)cc1c(=O)n(CC(=O)N3CCCC3)nc(C)n12 | 1 | 0 | -1 | 8 | 4 | ·
CN(c1ccccc1)S(=O)(=O)c1cccc(NS(=O)(=O)c2cccc(C(=O)O)c2)c1 | 0 | 2 | · | -4 | -1 | ·
N#Cc1nc(COc2ccc(-c3ccccc3)cc2)oc1NCCCN1CCOCC1 | -4 | 2 | 0 | 45* | 1 | 41
CC1CCC(C(C)C)C(OC(=O)Cn2c(-c3ccc(Cl)cc3)[n+](C)c3ccccc32)C1 (stereo not drawn) | 2 | 2 | 3 | 43* | 9 | 47*
COc1ccc(Nc2nc(N3CCCCC3)c3ccccc3n2)cc1 | 6 | 6 | 2 | 60* | 26 | 43
CNC(=S)N1N=C(c2ccc(C)cc2)CC1c1ccc(N(C)C)cc1 (stereo not drawn) | 4 | 14 | 2 | 51* | 2 | 57*
CC(Nc1nc(-c2ccc(F)cc2)cs1)c1nc2cc(Cl)c(N3CCCCC3)cc2n1CCCO (stereo not drawn) | 0 | 6 | -1 | 17 | -3 | ·
O=C(Nc1ccc(F)cc1)c1ccc(Br)c(S(=O)(=O)N2CCOCC2)c1 | -4 | 1 | 0 | -3 | -2 | ·
COc1ccc(/C=C/c2cccc[n+]2C)c(O)c1 | -2 | -1 | 1 | -1 | 2 | ·
COc1ccc2cc(C(=O)C3CCCN(C(=O)C4=NN(C)C(=O)CC4)C3)ccc2c1 (stereo not drawn) | 3 | 0 | 3 | 44* | 8 | 32
Cc1cc(/C=N/NC(N)=S)c(C)n1-c1ccc(Br)cc1 | 2 | 2 | -1 | 54* | 8 | 45*
O=C(CCN1C(=O)/C(=C\c2cccc(Br)c2)SC1=S)N1CCOCC1 | 0 | 1 | 6 | 24 | 9 | ·
CC1CCC(NC(=O)c2nc(Cn3ccc([N+](=O)[O-])n3)no2)CC1 (stereo not drawn) | 4 | -4 | 1 | 0 | 1 | ·
SMILES | LYPLA1 counter | PME-1 inh | Fam108B inh | PREPL inhibitor | LYPLA2 inh | PREPL confirm
COc1ccc2cc(-c3cc(C(=O)OCC(=O)NC4CCS(=O)(=O)C4)c4ccccc4n3)ccc2c1 (stereo not drawn) | -4 | -11 | -4 | 46* | -2 | 37
Cn1c(NC(=O)C[n+]2cc(-c3ccc(Cl)cc3)n3c2CCC3)cc(=O)n(C)c1=O | 4 | -3 | 2 | 43* | 3 | 46*
Nc1[nH]n2c(=O)c3c(nc2c1N=Nc1ccc(Cl)cc1)CCCC3 | 1 | 0 | 17 | 51* | 2 | 68*
O=C1CC(=C2c3ccccc3-c3ccccc32)C(=O)N1CCCCN1CCN(c2ccccc2)CC1 | -6 | 2 | -1 | 0 | 3 | ·
CCn1c(=O)cc(C(F)(F)F)[nH]c1=S | 0 | -3 | -1 | -3 | 0 | ·
COc1ccc(C2CC(=O)Oc3c(C(CCN4CCCCC4)c4ccc(N(C)C)cc4)c(OC)cc(OC)c32)cc1 (stereo not drawn) | -2 | 6 | 3 | 47* | 7 | 51*
CCN(CC)c1ccc(-c2nn3c(-c4ccccc4OC)nnc3s2)cc1 | 7 | 28* | 5 | 57* | 11 | 39
Oc1ccc(Nc2nc(N3CCCC3)c3ccccc3n2)cc1 | 1 | 11 | 8 | 72* | 3 | 66*
Cc1sc(NC(=O)c2ccccc2)c(C(c2ccc(Cl)cc2)N2CCN(CCO)CC2)c1C (stereo not drawn) | 2 | 6 | 7 | 48* | 9 | 41
O=C(CCN1C(=O)S/C(=C\C=C\c2ccccc2)C1=O)Nc1ccc(O)cc1 | -3 | -5 | -1 | 43* | 21 | 34
CCO[C@H]1OC(C(=O)N2CCN(Cc3ccc4c(c3)OCO4)CC2)=C[C@@H](c2ccc3c(c2)OCO3)[C@@H]1CCCO | -1 | 5 | 3 | 49* | 7 | 43
C#CCOCCOCCOCCNc1nc(N2CCN(C(=O)[C@H](CCCCN)n3cc([C@@H](N)CO)nn3)CC2)nc(N2CCN(C(=O)[C@H](Cc3cc4ccccc4[nH]3)n3cc([C@@H](N)CC(C)C)nn3)CC2)n1 | 0 | 1 | 2 | 52* | 3 | 51*
CCOc1ccccc1-c1ccc(C(=O)NCc2ccccc2)o1 | -8 | -8 | -7 | -14 | -9 | ·
Nc1nc(SCC(=O)c2cccs2)n[nH]1 | 8 | -1 | 2 | 5 | 8 | ·
O=C(NNc1c2ccccc2nc2ccccc12)c1ccccc1O | 3 | 54* | 14 | 46* | 11 | 30
Cc1ccccc1C1CC(c2ccc(F)cc2)Nc2nc(N)nn21 (stereo not drawn) | 0 | 1 | 2 | 44* | 2 | 41
CCOC(=O)C1(Cc2cccc(OC)c2)CCN(Cc2cccc(OC)c2O)CC1 | -1 | -1 | 0 | 22 | -9 | ·
CCN(CC)CCN(C(=O)c1ccc2c(c1)CCCC2)c1nc2cc(OC)c(OC)cc2s1 | 0 | 2 | 0 | 49* | 1 | 34
O=C(C1=C[C@@H](c2ccc(Br)cc2)C[C@@H](OCCCCO)O1)N1CCN(Cc2ccc3c(c2)OCO3)CC1 | 2 | 2 | 1 | 67* | 5 | 59*
